The panel holds about 83,000 compounds, 20% with a hit somewhere; the sample as a whole holds those more often.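 Percent growth is the endpoint: 0 to 100 indicates growth inhibition (40 means 60% inhibition), 0 means no net growth, and negative values indicate cell death.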 A number with no mark means an inactive call. Calls of active or inactive are those of the source. Rule for the calls: active = growth percent below 10; inactive = the rest.
Columns and labels:
Assay in all cases: NCI-60 one-dose screen, 48 h (100 = growth as untreated, 0 = no growth, -100 = all killed)
Settings in all cases: 10 µM unless noted
NCI-H23 lung = test system: NCI-H23 lung
NCI-H226 lung = test system: NCI-H226 lung
NCI-H322M lung = test system: NCI-H322M lung
HOP-62 NSCLC = test system: HOP-62 NSCLC
NCI-H460 lung = test system: NCI-H460 lung
HOP-92 NSCLC = test system: HOP-92 NSCLC
NCI-H522 lung = test system: NCI-H522 lung
A549/ATCC NSCLC = test system: A549/ATCC NSCLC
786-0 renal = test system: 786-0 renal
COLO 205 colon = test system: COLO 205 colon
DU-145 prostate = test system: DU-145 prostate
K-562 leukemia = test system: K-562 leukemia
MALME-3M melanoma = test system: MALME-3M melanoma
MDA-MB-231 breast = test system: MDA-MB-231 breast
RXF 393 renal = test system: RXF 393 renal
SF-268 CNS = test system: SF-268 CNS
SF-295 CNS = test system: SF-295 CNS
SF-539 CNS = test system: SF-539 CNS
UACC-257 melanoma = test system: UACC-257 melanoma
M14 melanoma = test system: M14 melanoma

SMILES: CS(=O)(=O)Nc1cccc(-c2ccc3ncnc(Nc4ccc(F)c(Cl)c4)c3c2)c1
- growth (NCI-H23 lung): 42.6%
- growth (NCI-H226 lung): 44.5%
- growth (NCI-H322M lung): 15%
- growth (HOP-62 NSCLC): 39.8%
- growth (NCI-H460 lung): 20%
- growth (HOP-92 NSCLC): 34.6%
- growth (NCI-H522 lung): -23.6% (active)
- growth (A549/ATCC NSCLC): 25.3%
- growth (786-0 renal): -6.08% (active)
- growth (COLO 205 colon): -33.3% (active)
- growth (DU-145 prostate): 28.4%
- growth (K-562 leukemia): 11.2%
- growth (MALME-3M melanoma): 31%
- growth (MDA-MB-231 breast): -2.84% (active)
- growth (RXF 393 renal): 23.7%
- growth (SF-268 CNS): 38.9%
- growth (SF-295 CNS): 3.13% (active)
- growth (SF-539 CNS): 25.9%
- growth (UACC-257 melanoma): 49.4%
- growth (M14 melanoma): 10.5%

SMILES: CC(=O)Nc1ccc(OC(=O)c2ccccc2O)cc1
- growth (NCI-H23 lung): 99.5%
- growth (NCI-H226 lung): 106%
- growth (NCI-H322M lung): 111%
- growth (HOP-62 NSCLC): 99.8%
- growth (NCI-H460 lung): 106%
- growth (HOP-92 NSCLC): 85%
- growth (NCI-H522 lung): 106%
- growth (A549/ATCC NSCLC): 102%
- growth (786-0 renal): 107%
- growth (COLO 205 colon): 108%
- growth (DU-145 prostate): 110%
- growth (K-562 leukemia): 88.1%
- growth (MALME-3M melanoma): 105%
- growth (MDA-MB-231 breast): 108%
- growth (RXF 393 renal): 114%
- growth (SF-268 CNS): 106%
- growth (SF-295 CNS): 95.3%
- growth (SF-539 CNS): 108%
- growth (UACC-257 melanoma): 111%
- growth (M14 melanoma): 109%

SMILES: Nc1nc(Cl)cc(NCCCCNc2cc(Cl)nc(N)n2)n1
- growth (NCI-H23 lung): 102%
- growth (NCI-H226 lung): 109%
- growth (NCI-H322M lung): 87.1%
- growth (HOP-62 NSCLC): 107%
- growth (NCI-H460 lung): 121%
- growth (HOP-92 NSCLC): 74.3%
- growth (NCI-H522 lung): 83.8%
- growth (A549/ATCC NSCLC): 108%
- growth (786-0 renal): 108%
- growth (COLO 205 colon): 105%
- growth (DU-145 prostate): 104%
- growth (K-562 leukemia): 101%
- growth (MALME-3M melanoma): 145%
- growth (MDA-MB-231 breast): 114%
- growth (RXF 393 renal): 123%
- growth (SF-268 CNS): 112%
- growth (SF-295 CNS): 121%
- growth (SF-539 CNS): 96.5%
- growth (UACC-257 melanoma): 105%
- growth (M14 melanoma): 117%

SMILES: CCc1c(C)c2cc(-n3c(-c4ccc(OC)cc4)csc3=N)c(O)c(C)c2oc1=O
- growth (NCI-H23 lung): 26.7%
- growth (NCI-H226 lung): 56%
- growth (NCI-H322M lung): 54.5%
- growth (HOP-62 NSCLC): 30.4%
- growth (NCI-H460 lung): 11.1%
- growth (HOP-92 NSCLC): 33.5%
- growth (NCI-H522 lung): -46.5% (active)
- growth (A549/ATCC NSCLC): 26.3%
- growth (786-0 renal): 21.5%
- growth (COLO 205 colon): 12.6%
- growth (DU-145 prostate): 17.7%
- growth (K-562 leukemia): 5.33% (active)
- growth (MALME-3M melanoma): 15.3%
- growth (MDA-MB-231 breast): 13.4%
- growth (RXF 393 renal): 27.8%
- growth (SF-268 CNS): 16.5%
- growth (SF-295 CNS): 20.8%
- growth (SF-539 CNS): -0.811% (active)
- growth (UACC-257 melanoma): 60.8%
- growth (M14 melanoma): 9.77% (active)

SMILES: COc1ccc(-c2nnc(NC(=O)CN3CCN(c4cc5c(cc4F)c(=O)c(C(=O)O)cn5C4CC4)CC3)s2)cc1OC
- growth (NCI-H23 lung): 96.3%
- growth (NCI-H226 lung): 87.8%
- growth (NCI-H322M lung): 98.2%
- growth (HOP-62 NSCLC): 95.6%
- growth (NCI-H460 lung): 101%
- growth (HOP-92 NSCLC): 106%
- growth (NCI-H522 lung): 89.1%
- growth (A549/ATCC NSCLC): 100%
- growth (786-0 renal): 88.1%
- growth (COLO 205 colon): 104%
- growth (DU-145 prostate): 113%
- growth (K-562 leukemia): 89.9%
- growth (MALME-3M melanoma): 98.9%
- growth (MDA-MB-231 breast): 102%
- growth (RXF 393 renal): 105%
- growth (SF-268 CNS): 97.7%
- growth (SF-295 CNS): 103%
- growth (SF-539 CNS): 96.8%
- growth (UACC-257 melanoma): 98%
- growth (M14 melanoma): 97.7%

SMILES: O[C@@H]1CCO[C@H](c2ccc3ccccc3c2)C1
- growth (NCI-H23 lung): 95.3%
- growth (NCI-H226 lung): 96.8%
- growth (NCI-H322M lung): 104%
- growth (HOP-62 NSCLC): 99.5%
- growth (NCI-H460 lung): 107%
- growth (HOP-92 NSCLC): 93.1%
- growth (NCI-H522 lung): 87.9%
- growth (A549/ATCC NSCLC): 96.7%
- growth (786-0 renal): 98.7%
- growth (COLO 205 colon): 106%
- growth (DU-145 prostate): 102%
- growth (K-562 leukemia): 98.3%
- growth (MALME-3M melanoma): 96.7%
- growth (MDA-MB-231 breast): 104%
- growth (RXF 393 renal): 97%
- growth (SF-268 CNS): 96.2%
- growth (SF-295 CNS): 102%
- growth (SF-539 CNS): 98.9%
- growth (UACC-257 melanoma): 98.5%
- growth (M14 melanoma): 101%

SMILES: C=C1C(=O)O[C@H]2[C@H]1CC/C(C(=O)Nc1ccc(OC)c(C(N)=O)c1O)=C\CC[C@@]1(C)O[C@@H]21
- growth (NCI-H23 lung): 73.4%
- growth (NCI-H226 lung): 61.3%
- growth (NCI-H322M lung): 108%
- growth (HOP-62 NSCLC): 85.1%
- growth (NCI-H460 lung): 92%
- growth (HOP-92 NSCLC): 26.4%
- growth (NCI-H522 lung): 5.78% (active)
- growth (A549/ATCC NSCLC): 77.8%
- growth (786-0 renal): 43.1%
- growth (COLO 205 colon): 10.7%
- growth (DU-145 prostate): 36.3%
- growth (K-562 leukemia): 22.9%
- growth (MALME-3M melanoma): 21%
- growth (MDA-MB-231 breast): 58.4%
- growth (RXF 393 renal): 3.02% (active)
- growth (SF-268 CNS): 86.3%
- growth (SF-295 CNS): 94.9%
- growth (SF-539 CNS): 60.5%
- growth (UACC-257 melanoma): 51.1%
- growth (M14 melanoma): 55.8%

SMILES: Cc1cc2c(cc1C)N(C(=O)CCl)CCN2C(=O)CCl
- growth (NCI-H23 lung): -57.1% (active)
- growth (NCI-H226 lung): -19.3% (active)
- growth (NCI-H322M lung): 10.2%
- growth (HOP-62 NSCLC): -46.7% (active)
- growth (NCI-H460 lung): -54.7% (active)
- growth (HOP-92 NSCLC): -72.5% (active)
- growth (NCI-H522 lung): -82.5% (active)
- growth (A549/ATCC NSCLC): -29.4% (active)
- growth (786-0 renal): -24.8% (active)
- growth (COLO 205 colon): -41.7% (active)
- growth (DU-145 prostate): -97.8% (active)
- growth (K-562 leukemia): 5.44% (active)
- growth (MALME-3M melanoma): -57.3% (active)
- growth (MDA-MB-231 breast): -45.9% (active)
- growth (RXF 393 renal): -47.1% (active)
- growth (SF-268 CNS): -33.4% (active)
- growth (SF-295 CNS): 11.8%
- growth (SF-539 CNS): -85.6% (active)
- growth (UACC-257 melanoma): -67.2% (active)
- growth (M14 melanoma): -12.1% (active)
